{
  "source": "PubChem BioAssay (Tox21)",
  "note": "Several values for one entry are separate records, joined by “and”; a condition that tells them apart may be missing. Equal entries are not always repeated. Records with an inconclusive call do not appear. A call without a number means that no potency is given here. A structure can be active in one record and inactive in another. Activity calls are given as the source filed them. Unless noted, calls follow the shape of the full dose curve. Potency is read from the fitted curve at half-maximal effect.",
  "data": [
    {"assay": "qHTS assay for small molecules that induce genotoxicity in human embryonic kidney cells expressing luciferase-tagged ATAD5 - cell viability (AID 651634); also: nearly all actives have a fitted effect of over 25% in size", "conditions": "HEK293T ATAD5-luc cells viability, CellTiter-Fluor, 15.5 h; series mostly up to 83.3 µM; activity, negative = cytotoxicity: at the top concentration", "method_in_brief": "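HEK293T cells expressing luciferase-tagged ATAD5 were exposed to compound or DMSO for 15.5 hr at 37C, 5% CO2. Viability was then read as live-cell protease activity by CellTiter-Fluor fluorescence after 30 min at 37C.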", "values": [
      {"smiles": "Nc1ncn([C@@H]2O[C@H](CO)[C@@H](O)[C@H]2O)c(=O)n1", "Potency": "750 nM (active) and 1.37 µM (active)"},
      {"smiles": "OC1CCCCCCCCCCC1", "activity, negative = cytotoxicity": "-6.69% [at 95.3 µM] (inactive)"},
      {"smiles": "O=CCc1ccccc1", "Potency": "inactive"},
      {"smiles": "Nc1ccc(Cl)cc1Cl", "Potency": "inactive"},
      {"smiles": "COC(=O)c1ccccc1", "Potency": "inactive"},
      {"smiles": "CCC(C)(O)CCCC(C)C", "note": "(stereo unspecified)", "Potency": "inactive"},
      {"smiles": "Cc1ncc[nH]1", "Potency": "inactive"},
      {"smiles": "CC(C)OC=O", "Potency": "inactive"},
      {"smiles": "c1ccc2c(c1)c1cccc3ccc4cccc2c4c31", "activity, negative = cytotoxicity": "20.2% (inactive)"},
      {"smiles": "Brc1cc(Oc2cc(Br)c(Br)c(Br)c2Br)c(Br)c(Br)c1Br", "Potency": "inactive"},
      {"smiles": "CCCCC(CC)COC(=O)c1ccc(N(C)C)cc1", "note": "(stereo unspecified)", "Potency": "inactive"},
      {"smiles": "CC(=O)CC/C=C(\\C)CCC=C(C)C", "Potency": "inactive"},
      {"smiles": "O=C1c2cccc(O)c2C(=O)c2c(O)cccc21", "Potency": "inactive"},
      {"smiles": "CN(C)c1nc(N(C)C)nc(N(C)C)n1", "Potency": "inactive"},
      {"smiles": "O=C=Nc1ccc(Cc2ccc(N=C=O)cc2)cc1", "Potency": "inactive"},
      {"smiles": "CCCCOCCOCCO", "Potency": "inactive"},
      {"smiles": "CC(=O)Oc1ccccc1C(=O)Nc1ncc([N+](=O)[O-])s1", "Potency": "18.8 µM (active) and 22.1 µM (active)"},
      {"smiles": "CN(C)CCN(Cc1cccs1)c1ccccn1", "Potency": "inactive"},
      {"smiles": "CCOCCOCCO", "Potency": "inactive"},
      {"smiles": "CC(C)Oc1ccc2c(=O)c(-c3ccccc3)coc2c1", "Potency": "inactive"},
      {"smiles": "CC(C)=CCCC(C)CCO", "note": "(stereo unspecified)", "Potency": "inactive"},
      {"smiles": "O=S(=O)(O)c1ccc(O)cc1", "Potency": "inactive"},
      {"smiles": "Nc1ncnc2nc[nH]c12", "Potency": "inactive"},
      {"smiles": "CC(CCC(=O)O)(c1ccc(O)cc1)c1ccc(O)cc1", "Potency": "inactive"},
      {"smiles": "O=C(Nc1ccc(Cl)cc1)Nc1ccc(Cl)c(Cl)c1", "Potency": "9.44 µM (active)"},
      {"smiles": "O=CCCCC=O", "Potency": "inactive"},
      {"smiles": "c1ccc2c(c1)Oc1ccccc1S2", "Potency": "inactive"},
      {"smiles": "CCCCCCCCCCCO", "Potency": "inactive"},
      {"smiles": "CC(C)=CCC/C(C)=C\\CO", "Potency": "inactive"},
      {"smiles": "C[C@]12CCC(=O)C=C1CC[C@@H]1[C@@H]2C(=O)C[C@@]2(C)[C@H]1CC[C@]2(O)C(=O)CO", "Potency": "inactive"},
      {"smiles": "COc1ccc(C(=O)CC(=O)c2ccc(C(C)(C)C)cc2)cc1", "Potency": "inactive"},
      {"smiles": "Cc1ccc(C)c(O)c1C", "Potency": "inactive"},
      {"smiles": "CCC(C)OC(=O)c1ccc(O)cc1", "note": "(stereo unspecified)", "Potency": "inactive"},
      {"smiles": "C[Si](C)(C)O[Si](C)(C)C", "Potency": "inactive"},
      {"smiles": "CC(C)OB(OC(C)C)OC(C)C", "Potency": "inactive"},
      {"smiles": "CCCCC(CC)COP(=O)(OCC(CC)CCCC)OCC(CC)CCCC", "note": "(stereo unspecified)", "Potency": "inactive"},
      {"smiles": "CCC(C)CO", "note": "(stereo unspecified)", "Potency": "inactive"},
      {"smiles": "O=C(Nc1ccc([N+](=O)[O-])cc1Cl)c1cc(Cl)ccc1O", "Potency": "596 nM (active) and 2.43 µM (active)"},
      {"smiles": "Cc1c(OCC(F)(F)F)ccnc1CS(=O)c1nc2ccccc2[nH]1", "note": "(stereo unspecified)", "Potency": "inactive"}
    ]},
    {"assay": "qHTS assay for small molecule disruptors of the mitochondrial membrane potential - cell viability (AID 720634); also: nearly all actives have a fitted effect of over 20% in size;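 as to activity change, negative = cytotoxicity: human HepG2 liver cancer cells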", "conditions": "HepG2 viability, ATP luminescence (CellTiter-Glo), 1 h; series mostly up to 83.2 µM; activity change, negative = cytotoxicity: at the top concentration", "method_in_brief": "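HepG2 cells seeded overnight at 37 C, then exposed to compound or DMSO for 1 hr at 37 C, 5% CO2. m-MPI dye added, then CellTiter-Glo for 30 min at room temperature; viability read as ATP luminescence.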", "values": [
      {"smiles": "Nc1ncn([C@@H]2O[C@H](CO)[C@@H](O)[C@H]2O)c(=O)n1", "Potency": "inactive"},
      {"smiles": "O=CCc1ccccc1", "Potency": "inactive"},
      {"smiles": "Nc1ccc(Cl)cc1Cl", "Potency": "inactive"},
      {"smiles": "CCC(C)(O)CCCC(C)C", "note": "(stereo unspecified)", "Potency": "inactive"},
      {"smiles": "Cc1ncc[nH]1", "Potency": "inactive"},
      {"smiles": "c1ccc2c(c1)c1cccc3ccc4cccc2c4c31", "Potency": "inactive"},
      {"smiles": "Brc1cc(Oc2cc(Br)c(Br)c(Br)c2Br)c(Br)c(Br)c1Br", "Potency": "inactive"},
      {"smiles": "CC(=O)CC/C=C(\\C)CCC=C(C)C", "Potency": "inactive"},
      {"smiles": "O=C1c2cccc(O)c2C(=O)c2c(O)cccc21", "Potency": "inactive"},
      {"smiles": "CN(C)c1nc(N(C)C)nc(N(C)C)n1", "Potency": "inactive"},
      {"smiles": "O=C=Nc1ccc(Cc2ccc(N=C=O)cc2)cc1", "Potency": "inactive"},
      {"smiles": "CC(=O)Oc1ccccc1C(=O)Nc1ncc([N+](=O)[O-])s1", "Potency": "0.556 µM (active)"},
      {"smiles": "CN(C)CCN(Cc1cccs1)c1ccccn1", "Potency": "inactive"},
      {"smiles": "CCOCCOCCO", "Potency": "inactive"},
      {"smiles": "CC(C)Oc1ccc2c(=O)c(-c3ccccc3)coc2c1", "Potency": "inactive"},
      {"smiles": "CC(C)=CCCC(C)CCO", "note": "(stereo unspecified)", "Potency": "inactive"},
      {"smiles": "O=S(=O)(O)c1ccc(O)cc1", "Potency": "inactive"},
      {"smiles": "Nc1ncnc2nc[nH]c12", "Potency": "inactive"},
      {"smiles": "CC(CCC(=O)O)(c1ccc(O)cc1)c1ccc(O)cc1", "Potency": "inactive"},
      {"smiles": "O=C(Nc1ccc(Cl)cc1)Nc1ccc(Cl)c(Cl)c1", "Potency": "1.93 µM (active)"},
      {"smiles": "O=CCCCC=O", "Potency": "inactive"},
      {"smiles": "c1ccc2c(c1)Oc1ccccc1S2", "Potency": "inactive"},
      {"smiles": "CCCCCCCCCCCO", "Potency": "inactive"},
      {"smiles": "C[Si](C)(C)O[Si](C)(C)C", "Potency": "inactive"},
      {"smiles": "CCC(C)CO", "note": "(stereo unspecified)", "Potency": "inactive"},
      {"smiles": "Cc1c(OCC(F)(F)F)ccnc1CS(=O)c1nc2ccccc2[nH]1", "note": "(stereo unspecified)", "activity change, negative = cytotoxicity": "-13.5% (inactive)"}
    ]},
    {"assay": "qHTS assay for small molecule disruptors of the mitochondrial membrane potential (AID 720635; active = well fitted inhibition curve with a large enough effect in the signal ratio in the repeat runs; the % refers to the signal ratio)", "conditions": "HepG2 mitochondrial membrane potential, Mito-MPS dye ratio; series mostly up to 83.2 µM; ratio activity, negative = MMP loss: at the top concentration", "method_in_brief": "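HepG2 cells exposed to compound 1 hr at 37C, then Mito-MPS dye 30 min. Ratio read of aggregate (540/590 nm) versus monomer (490/535 nm) fluorescence.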", "values": [
      {"smiles": "Nc1ncn([C@@H]2O[C@H](CO)[C@@H](O)[C@H]2O)c(=O)n1", "Potency": "inactive"},
      {"smiles": "OC1CCCCCCCCCCC1", "Potency": "55 µM (active) and 54.5 µM (active)"},
      {"smiles": "O=CCc1ccccc1", "Potency": "inactive and 54.5 µM (active)"},
      {"smiles": "Nc1ccc(Cl)cc1Cl", "Potency": "inactive"},
      {"smiles": "COC(=O)c1ccccc1", "ratio activity, negative = MMP loss": "19% (inactive)"},
      {"smiles": "CCC(C)(O)CCCC(C)C", "note": "(stereo unspecified)", "Potency": "inactive"},
      {"smiles": "Cc1ncc[nH]1", "Potency": "inactive"},
      {"smiles": "CC(C)OC=O", "Potency": "inactive"},
      {"smiles": "c1ccc2c(c1)c1cccc3ccc4cccc2c4c31", "Potency": "30.6 µM (active)"},
      {"smiles": "CCCCC(CC)COC(=O)c1ccc(N(C)C)cc1", "note": "(stereo unspecified)", "Potency": "8.68 µM (active) and 21.7 µM (active)"},
      {"smiles": "CC(=O)CC/C=C(\\C)CCC=C(C)C", "Potency": "inactive"},
      {"smiles": "O=C1c2cccc(O)c2C(=O)c2c(O)cccc21", "Potency": "2.37 µM (active) and 3.1 µM (active)"},
      {"smiles": "CN(C)c1nc(N(C)C)nc(N(C)C)n1", "ratio activity, negative = MMP loss": "-10.1% [at 39.1 µM] (inactive)"},
      {"smiles": "O=C=Nc1ccc(Cc2ccc(N=C=O)cc2)cc1", "ratio activity, negative = MMP loss": "-14.6% (inactive)"},
      {"smiles": "CCCCOCCOCCO", "ratio activity, negative = MMP loss": "7.4% [at 95.3 µM] (inactive)"},
      {"smiles": "CC(=O)Oc1ccccc1C(=O)Nc1ncc([N+](=O)[O-])s1", "Potency": "1.5 µM (active) and 351 nM (active)"},
      {"smiles": "CN(C)CCN(Cc1cccs1)c1ccccn1", "Potency": "inactive"},
      {"smiles": "O=S(=O)(O)c1ccc(O)cc1", "ratio activity, negative = MMP loss": "-6.55% (inactive)"},
      {"smiles": "CC(CCC(=O)O)(c1ccc(O)cc1)c1ccc(O)cc1", "ratio activity, negative = MMP loss": "-13% [at 95.3 µM] (inactive)"},
      {"smiles": "O=C(Nc1ccc(Cl)cc1)Nc1ccc(Cl)c(Cl)c1", "Potency": "150 nM (active) and 68.2 nM (active) and 86.3 nM (active)"},
      {"smiles": "O=CCCCC=O", "Potency": "inactive"},
      {"smiles": "CCCCCCCCCCCO", "Potency": "inactive and 21.7 µM (active)"},
      {"smiles": "COc1ccc(C(=O)CC(=O)c2ccc(C(C)(C)C)cc2)cc1", "Potency": "inactive and 16.5 µM (active)"},
      {"smiles": "Cc1ccc(C)c(O)c1C", "Potency": "inactive"},
      {"smiles": "CCC(C)OC(=O)c1ccc(O)cc1", "note": "(stereo unspecified)", "Potency": "24.5 µM (active) and 17.2 µM (active)"},
      {"smiles": "C[Si](C)(C)O[Si](C)(C)C", "ratio activity, negative = MMP loss": "12.7% (inactive)"},
      {"smiles": "CC(C)OB(OC(C)C)OC(C)C", "ratio activity, negative = MMP loss": "15.1% [at 95.3 µM] (inactive)"},
      {"smiles": "CCCCC(CC)COP(=O)(OCC(CC)CCCC)OCC(CC)CCCC", "note": "(stereo unspecified)", "ratio activity, negative = MMP loss": "15.5% [at 95.3 µM] (inactive)"},
      {"smiles": "CCC(C)CO", "note": "(stereo unspecified)", "Potency": "inactive"},
      {"smiles": "O=C(Nc1ccc([N+](=O)[O-])cc1Cl)c1cc(Cl)ccc1O", "Potency": "26.6 nM (active) and 9.7 nM (active)"},
      {"smiles": "Cc1c(OCC(F)(F)F)ccnc1CS(=O)c1nc2ccccc2[nH]1", "note": "(stereo unspecified)", "Potency": "54.5 µM (active)"}
    ]}
  ]
}
